This is part of a sample that, as a whole, favours compounds with a hit. Of some 83,000 tested, about 20% had one in any assay.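 Single-concentration screen, 48 h exposure, 96-well plates. Endpoint: percent growth. Below 10 = active.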 Values without a mark were called inactive. Activity calls are given as the source filed them.

The assay concerns MDA-MB-468 breast. The assay can be described thus: NCI-60 one-dose screen, 48 h (100 = growth as untreated, 0 = no growth, -100 = all killed). The following applies: 10 µM unless noted.
For the compound `COc1ccc(N2CCN(c3nc(-c4cc(OC)c(OC)c(OC)c4)nc4ccccc34)CC2)cc1`, the growth is 76.2%.
For `Cc1cccc(NC(=O)c2sc3nc4c(cc3c2N)CCC4)c1C`, the growth is 10.6%.
Regarding `Cc1cnc(C(=O)NNc2nc3sc4c(c3c(=O)[nH]2)C(C)CCC4)cn1` (stereo not given), the growth was -10.4% (active).
For the compound `Cc1ccc2c(n1)C(=O)C(Cl)=C(Nc1ccc(C)c(C)c1)C2=O`, the growth is -25.3% (active).
Then `Nc1nc2c(c3cnccc13)C(c1ccc(Cl)c(Cl)c1)Cc1cnccc1-2` (stereo not given), with -42.2% (active).
Then `CCn1c(Cc2ccccc2Nc2c(Cl)cccc2Cl)nnc1SCC(=O)NN1C(=O)/C(=C/c2cccc(OC)c2OC)SC1=S`, with 99.5%.
As to `CC1(C)CC(=O)c2c(nn(-c3ccc(Br)cc3)c2-c2cn(-c3ccccc3)nc2-c2cccnc2)C1`, the growth was 107%.
Then `Clc1ccc2[nH]cc(-c3nc(-c4c[nH]c5ncccc45)cs3)c2c1`, with 45.2%.
In the case of `CCCCNc1ccc(C#N)c(OCCN(CC)CC)c1`, the growth is 90.1%.
Then `CC1=C(C(=O)Nc2ccccc2)C(c2ccc3c(c2)OCCO3)NC(=O)N1` (stereo not given), with 106%; and `CC1=C([Se]CC(OC(=O)[C@@H](CO)NC(=O)OC(C)(C)C)C(=O)NC(C)(C)C)C(=O)c2ccccc2C1=O` (stereo not given in full), with -74.2% (active); and `COc1ccc(/C=C/C(=O)c2cc(S(N)(=O)=O)c(OC)cc2OC)cc1`, with -6.04% (active).
Then `C/C=C1/CN(CCCCC)CC[C@H]1C(=O)c1cc2ccccc2[nH]1`, with 90.7%; and `O=Nc1ccc(O)c2ccccc12`, with 11.7%; and `O=C1C2=C(CCN(Cc3ccccc3)C2)N2CCN=C2N1Cc1ccc(C(F)(F)F)cc1`, with 8.96% (active).
Then `N/C(=N\c1nc2ccccc2[nH]1)NC(=O)Cc1cccc2ccccc12`, with 79.8%; and `COc1ccccc1NC(=O)c1cc2cc(Br)ccc2cc1O`, with -9.27% (active).
Regarding `O=C(O)c1cccc2c1-c1ccccc1C2=O`, the growth is 116%.
Under `O=[N+]([O-])c1cccc(C2c3ccccc3Oc3ccccc32)c1` stands 95.4%.
Under `C=C[C@@H]1C[C@@H]2Cc3cc(F)ccc3N1O2` stands 116%; under `COC1(CC[C@@H](C)COC2OC(CO)C(O)C(O)C2O)O[C@H]2C[C@H]3[C@@H]4CC=C5C[C@@H](OC6OC(CO)C(OC7OC(C)C(O)C(O)C7O)C(O)C6OC6OC(C)C(O)C(O)C6O)CC[C@]5(C)[C@H]4CC[C@]3(C)[C@H]2[C@@H]1C` (stereo not given in full), -24% (active).
Then `Cc1ccc(-c2cc(-c3cccnc3)[nH]c(=O)c2C#N)cc1`, with 106%; and `COc1ncc(-c2ccc3nccc(C#CCCCCC(=O)O)c3c2)cc1NS(=O)(=O)c1ccc(F)cc1F`, with -29.4% (active).
On to `COc1cc(C(=O)N/N=C/c2cccc([N+](=O)[O-])c2)cc(OC)c1OC`, for which the growth was 6.95% (active).
In the case of `CC1=C(O)C(=O)C(c2c(C)cc(C)c(Br)c2C)=C(O)C1=O`, the growth is 85.8%.
Under `Cn1c(=O)c2[nH]c(Cc3ccc4c(c3)OCO4)nc2n(C)c1=O` stands 106%; under `NS(=O)(=O)c1ccc(-n2nc(-c3ccc(Cl)cc3)c3ccccc3c2=O)cc1`, 104%.
Consider `c1ccc2c(NCCCn3ccnc3)c3oc4ccccc4c3nc2c1`, for which the growth was -8.65% (active).
Turning to `CC[C@H](Nc1ncnc(N)c1C(N)=O)c1nc2cccc(NCc3ccc(C(=O)NO)cc3)c2c(=O)n1-c1ccccc1`, the growth is 32.2%.
Then `CCN=C1C=CC(=C(c2ccc(N(C)C)cc2)c2ccc(N(C)C)cc2)c2ccccc21`, with -26.8% (active); and `O=C(NCCN1CCOCC1)OCc1nc2nc(Cl)nc(N3CCOCC3)c2[nH]1`, with 10.1%; and `CC(=O)O[C@H]1C[C@@H]2C(C)(C)C(=O)CC[C@@]2(C)c2ccc(C(C)C)cc21`, with 105%.
Turning to `COc1cc(/C=C/C(=O)c2ccc(Cl)cc2)cc(CN2CCCCC2)c1O`, the growth was 93.2%.
For `CN(C)c1ncnc2c1ncn2C1CCCCO1` (stereo not given), the growth was 111%.
Under `COc1cc2c(cc1[N+](=O)[O-])-c1ccc([N+](=O)[O-])cc1/C2=N\O` stands 49.4%; under `O=C(/C=C/C=C/c1csc(Br)n1)NO`, 99.7%; under `COc1cc(-c2nn(-c3ccc(NC(=O)Nc4ccc(Cl)c(C(F)(F)F)c4)cc3)cc2-c2ccncc2)ccc1Cl`, -13.2% (active).
`CCC(C)C1NC(=O)C(CC(C)C)NC(=O)C(C)NC(=O)C(C(C)C)NC(=O)C(CCCCN)NC(=O)C(CC(C)C)NC(=O)C(C(C)C)NC(=O)[C@H](C)NC(=O)C(C(C)CC)NC(=O)C(CCCN=C(N)N)NC(=O)C(CCCCN)NC(=O)C(CCCN=C(N)N)NC(=O)C(CCCCN)NC(=O)C([C@H](C)CC)NC(=O)C(CCCCN)NC1=O` (stereo not given in full): the growth was -4.06% (active).
Turning to `Brc1ccc(Nc2nc(Nc3cnc4ccccc4c3)c3[nH]cnc3n2)cc1`, the growth was 65.5%.
`Cc1nccc2c3ccc(OCc4cn(-c5ccc(Br)cc5)nn4)cc3n(CCCc3ccccc3)c12`: the growth was 108%.

Source of the values: PubChem BioAssay (NCI).
